ERK AVP block: vasopressin-driven ERK pathway inhibition. HEK293-V1b, vasopressin-stimulated pERK AlphaScreen. Potency, µM (top dose mostly 57.5 µM), for the others: top-dose activity, negative = inhibition, most hits filed as inhibitors. 0.99% of 72,000 active; further: on the % scale 0 is the no-effect control and ±100 the full control effect; nearly all actives have a fitted effect of over 55% in size
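HEK293 cells stably expressing V1b receptor, preincubated 30 min at 37 °C with compound, then stimulated 5 min with 25 nM vasopressin. Phospho-ERK by AlphaScreen SureFire after 5 h RT; normalized to DMSO and vasopressin; AC50 by Hill fit.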
PK Bst: pyruvate kinase (B. stearothermophilus) modulation; purified pyruvate kinase, luminescence ATP production; ribose 5-phosphate activator present at AC10; Potency, µM; 1.2% of 51,000 active; AID 361; in the data active means potency below about 11 µM; inconclusive means mostly about 12 µM to 25 µM;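 the screen sought inhibitors and activators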;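 further: scaled between full activation by ribose 5 phosphate and full inhibition by luteolin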
TSHR agonist: activates the human thyroid stimulating hormone receptor. Potency, µM (highest dose often 57.1 µM), without a hit: at the highest dose activation, usual class: activators. P16473. HEK293-CNG-TSHR cells (CNG channel as cAMP sensor), membrane potential dye, cAMP. 0.48% of 73,000 active; active means well fitted activation curve with a large enough effect in the main read-out, with a control signal flat, not every such curve was filed as active; inconclusive means small, poorly fitted or top-dose-only effect, or a change in a side signal; inactive means no such curve, though single readings can be large or run the other way; % of control where 0% means no effect;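 further: the control signal comes from parental cells without the receptor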
Target sequence (P16473 whole entry, looked up): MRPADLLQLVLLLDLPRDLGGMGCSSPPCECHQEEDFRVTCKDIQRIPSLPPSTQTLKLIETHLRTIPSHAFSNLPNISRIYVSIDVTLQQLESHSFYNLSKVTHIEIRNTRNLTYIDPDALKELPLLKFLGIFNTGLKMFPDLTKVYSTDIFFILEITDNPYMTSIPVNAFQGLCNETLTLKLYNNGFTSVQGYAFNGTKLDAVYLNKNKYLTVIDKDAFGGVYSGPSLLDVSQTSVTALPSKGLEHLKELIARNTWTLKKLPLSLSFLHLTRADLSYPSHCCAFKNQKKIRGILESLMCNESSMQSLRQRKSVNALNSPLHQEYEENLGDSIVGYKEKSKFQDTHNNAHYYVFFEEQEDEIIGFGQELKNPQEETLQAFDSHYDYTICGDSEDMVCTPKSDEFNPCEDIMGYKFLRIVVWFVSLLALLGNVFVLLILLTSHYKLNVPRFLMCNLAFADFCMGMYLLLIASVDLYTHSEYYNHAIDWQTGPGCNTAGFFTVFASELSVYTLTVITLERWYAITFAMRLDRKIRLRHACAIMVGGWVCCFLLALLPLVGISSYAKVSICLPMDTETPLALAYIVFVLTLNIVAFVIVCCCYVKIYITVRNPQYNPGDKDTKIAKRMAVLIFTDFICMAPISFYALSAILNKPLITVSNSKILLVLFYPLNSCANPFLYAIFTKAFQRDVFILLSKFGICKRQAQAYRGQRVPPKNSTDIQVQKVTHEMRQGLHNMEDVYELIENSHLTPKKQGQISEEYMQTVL
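HEK 293 cells stably expressing TSHR and a cAMP-gated CNG channel; parental CNG-only cells as counterscreen. Cells preloaded 60 min with membrane potential dye plus 100 uM RO 20-1724, then compound 30 min; fluorescence read at 590 nm.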
HEK293 cAMP cs: parental HEK293 cAMP activation (counter-screen); parental HEK293 CNG cAMP sensor, membrane potential fluorescence; Potency, µM (top dose mostly 57.1 µM), for inactives: at the highest dose activation, hits mostly activators; 2.5% of 73,000 active; AID 938; further: % of control where 0% means no effect; nearly all actives have a fitted effect of over 55% in size
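Parental HEK 293 cells stably expressing a modified CNG channel (no TSHR) report cAMP rise as membrane depolarization. Membrane potential dye with 100 uM RO 20-1724 was loaded for 60 min at room temperature, then compound added for 30 min; fluorescence read at 590 nm.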
Luciferase inh: inhibitors of firefly luciferase; purified firefly luciferase, luminescence, 8 min; Potency, µM (top dose mostly 57.1 µM), without a hit: top-dose activity change, negative = inhibition, most hits filed as inhibitors; 2.2% of 72,000 active; P08659; AID 411; further: on the % scale 0 is the no-effect control and ±100 the full control effect; nearly all actives have a fitted effect of over 40% in size
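Here, luciferase activity is measured as luminescence following an 8 min room-temperature reaction at 10 uM ATP, pH 7.2. Every library sample is titrated.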
GBA mod: modulators of human glucocerebrosidase; P04062; purified enzyme, resorufin glucoside fluorescence (screen aimed at inhibitors), 20 min; Potency, µM; 1.1% of 48,000 active; in the data active means potency below about 15 µM; inconclusive means mostly about 16 µM to 33 µM;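 further: the screen sought inhibitors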
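Normal human glucocerebrosidase (0.2 nM final) was assayed with resorufin β-D-glucopyranoside (30 uM final) in 50mM citric acid/KH2PO4, 10mM sodium taurocholate, 0.01% tween-20, pH 5.9. Compounds were titrated; fluorescence (Ex 548, Em 600) read after 20 min at RT.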
* hit, by the source's call; i = inactive; ? = inconclusive; . = no result shown; [ ] = remark or other dose. Shown are actives, neighbours in structure and some others; about 6.1% of the full set was active somewhere. Unless noted, the call rests on the fitted dose curve; in most records, active means well fitted curve in the direction sought with a large enough effect; inconclusive means small, poorly fitted or top-dose-only effect, or another doubt; inactive means no such curve, though single readings can be large; an effect the other way counts as inactive or inconclusive. Potency means the concentration at half of the fitted maximal effect.

SMILES	ERK AVP block	PK Bst	TSHR agonist	HEK293 cAMP cs	Luciferase inh	GBA mod
CN1C(=O)NC(c2ccc(O)cc2)C(C(=O)c2cccs2)C1(O)C(F)(F)F (stereo not given)	20%	>57	1%	-6%	-2%	15*
COC(=O)[C@@]1(Cc2ccccc2)[C@H]2c3cc(C(=O)N4CCCC4)[nH]c3C[C@H]2CN1C(=O)c1ccccc1	13%	.	8%	13%	.	.
COc1ccc(O[C@H]2C=C[C@@H](c3ccccc3)O[C@@H]2CON=C(C)C)cc1	20%[11.5 µM]	.	14%[11.4 µM]	-1%[11.4 µM]	0%[11.4 µM]	.
O=c1c2ccccc2nc(SCc2nnc(-c3ccccc3)o2)n1-c1ccc(F)cc1F	?	>57	?	?	0%	>77
CCNc1ncc2nc(C)c(=O)n(Cc3cccs3)c2n1	16µM*	.	?	?	1%[11.4 µM]	.
Cc1cccc(OCC(=O)Nc2ccc3c(c2)OCCO3)c1	-2%	i	17%	18%	13µM*	>77
Cc1cc(=O)n2[nH]c(-c3ccc(Cl)cc3)cc2n1	8%	?	-6%	-15%	16µM*	.
CSc1nc2[nH]c3c(c2c2ncnn12)CCCC3	.	0.42*	.	.	-4%[25.5 µM]	.
COc1ccc(O[C@H]2C=C[C@@H](c3ccccc3)O[C@H]2CO/N=C(/C)CCC(=O)OC[C@@H]2O[C@H](c3ccccc3)C=C[C@@H]2Oc2ccc(OC)cc2)cc1	0%[11.5 µM]	.	-2%[11.4 µM]	6%[11.4 µM]	2%[11.4 µM]	.
O=C(CN1C(=O)c2ccccc2C1=O)Nc1ccc(S(=O)(=O)NCC2CCCO2)cc1 (stereo not given)	-23%	>57	-22%	7%	2%	>77
Cc1ccc2[nH]c(-c3cccc(N)c3)cc2c1	7%	?	-16%[11.4 µM]	-19%	13µM*	>15
N#Cc1cc2c(nc1SCC(=O)N1CCCCC1)CCCC2	-10%	.	?	?	0%	.
CC(=O)c1cccc(NC(=O)Nc2cccnc2)c1	-9%	>57	-7%	-1%	-25%	.
COc1ccccc1-c1nc(C#N)c(N2CCC(Cc3ccccc3)CC2)o1	-12%	>57	?	?	4%	>77
COc1ccccc1C1CC(=O)Nc2cc3c(cc21)OCCO3 (stereo not given)	2%	.	.	21%	4%	>77
CC(C)C[C@@H](CC(=O)N[C@@H](CCC(=O)O)CC(=O)O)NC(=O)[C@@H]1CCCC[C@H]1NC(=O)C[C@@H](NC(=O)C[C@H](Cc1ccccc1)NC(=O)[C@@H]1CCCC[C@H]1N)C(C)C	.	.	7%	31%	.	.
Cn1cc(Cl)c(-c2nc3ccccc3[nH]2)n1	-4%	i	1%	5%	25µM*	>77
CCOc1ccc(-c2nn3c(-c4ccccc4)nnc3s2)cc1	-20%	5.1*	?	?	-1%	>77
CCN(c1cccc(C)c1)S(=O)(=O)c1ccc2[nH]c(=O)c(=O)[nH]c2c1	14%	>57	-1%	1%	0%	7.4*
NC(N)=N/N=C\c1ccc(O)c(C(=O)O)c1	33%[11.5 µM]	.	3%[11.4 µM]	12%[11.4 µM]	5%[11.4 µM]	.
Cc1ccc(C(C)C)c(OCC(=O)Nc2ccc(Cl)cn2)c1	61%	>57	?	?	2%	>77
COc1ccc(Nc2ccc3c(c2)=NC2(CCCCC2)[N+]=3[O-])cc1	16µM*	.	?	-63%	?	.
Cc1ccc(S(=O)(=O)N[C@H]2COC(=O)CC=C[C@@H](C)[C@H]3C=C[C@H](O)[C@@H](COC(=O)CC=C[C@H]2C)O3)cc1	-2%[11.5 µM]	.	-7%[11.4 µM]	-2%[11.4 µM]	1%[11.4 µM]	.
CN(C)S(=O)(=O)c1ccc(N2CCN(S(=O)(=O)c3ccc(F)cc3)CC2)c(Cl)c1	-11%	6.1*	3%	17%	2%	>77
O=C(O)C1C(C(=O)O)C(C(=O)O)C1C(=O)O (stereo not given)	-5%[11.5 µM]	.	-10%[11.4 µM]	3%[11.4 µM]	1%[11.4 µM]	.
SMILES	ERK AVP block	PK Bst	TSHR agonist	HEK293 cAMP cs	Luciferase inh	GBA mod
O=C(NCC1CCCO1)c1cccs1 (stereo not given)	-10%	.	-4%	0%	0%	.
CCc1c(C)nc(Nc2nc(C)c3cc(OC)ccc3n2)[nH]c1=O	-4%	i	5%	15%	1%	>77
Cn1c(C(=O)OCC(=O)NCCc2ccccc2)cc2sccc21	-9%	>57	?	?	0%	>77
CCN(CC(=O)NCc1cccs1)c1ccc(S(=O)(=O)N2CCOCC2)cn1	1%	>57	8%	10%	1%	>77
O=C(Cc1cc(=O)[nH]c(=O)[nH]1)N1CCC(Cc2ccccc2)CC1	.	.	-18%	4%	10µM*	.
CCNc1ncc2nc(-c3ccc(Cl)cc3)c(=O)n(C)c2n1	24%	.	1%	20%	-5%[11.4 µM]	.
COCCn1c(=O)c(-c2ccc(Cl)cc2)nc2cncnc21	-31%	.	?	?	0%[11.4 µM]	.
CCn1c(COc2ccccc2C)nnc1SCC(=O)CC(=O)Nc1ccccc1	?	>57	.	6%	2%	?
COc1ccc(NC(=O)c2cc(C(C)C)on2)cc1OC	55%	.	-6%	4%	-12%	>77
COC(=O)c1cc(COc2ccc3ccc(=O)oc3c2)c(C)o1	-7%	>57	25%	11%	0%	>77
CC(C)C(=O)Nc1ccc(N2CCN(S(C)(=O)=O)CC2)cc1	6%	>57	5%[11.4 µM]	0%	3%	>77
COc1ccc(CC(=O)Nc2cc(C)on2)cc1	-1%	>57	4%	2%	-3%	>77
C[C@@H](N1CCOCC1)[C@@](O)(c1ccccc1)c1ccccn1	10%[11.5 µM]	.	2%[11.4 µM]	2%[11.4 µM]	4%[11.4 µM]	.
COc1ccc(-c2nc3cnc(N4CCOCC4)nc3n(C[C@H]3CCCO3)c2=O)cc1	?	.	3%	12%[2.29 µM]	0%[11.4 µM]	.
COc1cc2c(cc1OC)-c1cc3nc4ccccc4nc3n1C(C)(C)C2	31%	.	2%	-1%	0%	.
CC(=O)c1cccc(NC(=O)c2cnn3ccccc23)c1	1%	.	4%	11%	13µM*	.
COC(=O)NC(/C(C(=O)OC)=C(\C)NCc1ccccc1)c1ccc(Cl)cc1 (stereo not given)	15%[11.5 µM]	.	7%[11.4 µM]	17%[11.4 µM]	.	.
O=C(c1cc(-c2ccc(O)cc2)on1)N1CCc2ccccc2C1	32µM*	.	?	20µM*	-12%	.
C#CCCCO/N=C1/C[C@@H](O)[C@@H](O)[C@@H]2[C@@H]3C(=O)N(CC)C(=O)[C@H]3CC[C@H]12	29%[11.5 µM]	.	3%[11.4 µM]	5%[11.4 µM]	2%[11.4 µM]	.
O=C(Nc1cccc(Cl)c1)c1ccc2c(=O)n3c(nc2c1)CCCCC3	-12%	?	24%	27%	13µM*	>77
CC(C)CCNC(=O)C(c1ccco1)N(Cc1cccs1)C(=O)Cn1nnc2ccccc21 (stereo not given)	-14%	>57	?	6.3µM*	-1%	.
COc1ccc(N(CC(O)Cn2nnc3ccccc32)S(=O)(=O)c2ccc(C)cc2)cc1 (stereo not given)	-1%	5.7*	19%	14%	2%	>77
CC1(Cc2cn(CCC#N)c3ccccc23)OCCO1	-1%	>57	16µM*	15%	3%	14*
Cc1cc(NC(=O)c2ccc3c(c2)OCO3)no1	-3%	.	-10%	-9%	7.9µM*	?
CC(C)(C)c1ccc([C@@H](O)CCCN2CCC(C(O)(c3ccccc3)c3ccccc3)CC2)cc1	10%[25.7 µM]	.	-16%[25.6 µM]	6%[25.6 µM]	3%[25.5 µM]	.
COCCn1c(SCc2ccc(C(=O)OC)o2)nc2cc(Cl)ccc2c1=O	-2%	>57	?	20µM*	1%	>77
O=C(Cc1ccccc1)N1CCC(c2nc(-c3ccc(F)cc3)no2)CC1	20µM*	>57	?	?	7%	>77

Source: PubChem BioAssay
